# About 83,000 compounds went through this panel and 20% of them were active in at least one assay; those are over-represented in the sample as a whole.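 Single-concentration screen, 48 h exposure, 96-well plates. Endpoint: percent growth. Below 10 = active.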 A number with no mark means an inactive call. Calls of active or inactive are those of the source.
# Test system: SK-MEL-5 melanoma
# Experiment: NCI-60 one-dose screen, 48 h (100 = growth as untreated, 0 = no growth, -100 = all killed)
# Conditions: 10 µM unless noted
# Procedure: Growth inhibition of the SK-MEL-5 human tumor cell line is measured as a screen for anti-cancer activity. Cells are grown in 96 well plates and exposed to the test compound for 48 hours. Compounds are tested at a single concentration, which is 10^-5 M for most compounds. The reported endpoint is percent growth (GI% or GIPRCNT), where numbers from 0 - 100% represent growth inhibition, and numbers from -100% - 0 represent cell death. For example, a value of 40 represents 60% growth inhibition. A value of 0 means no net growth occurred over the course of the experiment. A value of -40 indicates 40% of cells at the beginning of the experiment died by the end of the experiment. A value of -100 means all cells are dead at the end of the experiment.
# NCI-60 Human Tumor Cell Lines Screen was performed using the standard one-dose NCI protocol, which is described in more detail at https://dtp.cancer.gov/discovery_development/nci-60/default.htm.
# Compounds with GIPRCNT values below 10 were considered active. Activity score was based on GIPRCNT using the following formula: […]
# Score is 0 for GIPRCNT values of 100 or above, 50 for GIPRCNT values of 0, and 100 for GIPRCNT values of -100.
row,Structure (SMILES),growth
1,C#CCn1c2c(c3ccccc31)C[C@]1(C)[C@H]3CC[C@@H]4[C@@H]5C(=CCC[C@H]5C(=C)C)CC[C@@]4(C)[C@]3(C)CC[C@H]1C2(C)C,100%
2,Brc1ccc2[nH]cc(-c3nc(-c4c[nH]c5ncccc45)cs3)c2c1,54.7%
3,CC[C@H](CC[C@@H](C)[C@H]1CC[C@H]2[C@@H]3/C(=C/c4cccnc4)C(=O)C4=CC(=O)CC[C@]4(C)[C@H]3CC[C@]12C)C(C)C,79.8%
4,Cc1ccc(Cc2cnc(NC(=O)/C=C/c3cccc(C)c3)s2)cc1,12.6%
5,COc1ccc(C(=O)c2cc(OC)c(OC)c(OC)c2)cc1/C=C/C(=O)c1cc(OC)c(OC)c(OC)c1,86.6%
6,C=C(C)[C@@H]1CC[C@]2(C(=O)N3CCN(CC)CC3)CC[C@]3(C)[C@H](CC[C@@H]4[C@@](C)(CCC(=O)N5CCN(CC)CC5)[C@H](C(=C)C)CC[C@]43C)[C@@H]12,45.5%
7,COc1cc2c(cc1OC)C(=O)/C(=C/c1cc(-c3ccc4c(c3)OCO4)n[nH]1)C2,48.4%
8,COc1cc2ncnc(Nc3ccc(OCc4cccc(F)c4)c(Cl)c3)c2cc1NC(=O)C1CCCC1,95%
9,O=C(O)c1cccc2c1-c1ccc(Cl)cc1C2,103%
10,Cn1cc(-c2nc(-c3c[nH]c4ncccc34)cs2)c2cc(Br)ccc21,91.8%
11,CC1(c2ccccc2)OC1C(=O)O (stereo not given),103%
12,C=C(C)[C@@H]1CC[C@]2(C=O)CC[C@]3(C)[C@H](CC[C@@H]4[C@@]5(C)C/C(=C/c6cccnc6)C(=O)C(C)(C)[C@@H]5CC[C@]43C)[C@@H]12,74.4%
13,COc1ccc(/C(=C\c2ccc3c(c2)OCO3)C(=O)Nc2nc3ccccc3s2)cc1OC,101%
14,Cc1cc(N(CCNc2ccnc3cc(Cl)ccc23)Cc2ccco2)nc(Cl)n1,-63.4% (active)
15,Cn1cc(-c2nc(-c3cn(C)c4ncccc34)cs2)c2cc(F)ccc21,24.7%
16,CCCCC/C(=C\c1ccccc1)C1OC(C)C(C)O1 (stereo not given),92.8%
17,Cn1c(/C(C#N)=C/c2ccc3ccccc3c2)cc2ccccc21,-26.7% (active)
18,CCCCCCCC(=O)SCC/C=C/[C@@H]1CC(=O)NCc2cccc(n2)CN(Cc2ccc3ccccc3c2)CC(=O)N[C@@H](C(C)C)C(=O)O1,9.24% (active)
19,C/C(Cc1ccc(Cl)cc1)=C(/c1ccc(Cl)cc1)c1ccc(OCCN2CCCC2)cc1,93.1%
20,NS(=O)(=O)c1ccc(CCNC(=O)/C=C/c2ccc(Cl)cc2)cc1,105%

row,Structure (SMILES),growth
1,Cn1cc(-c2csc(-c3cn(CCNC(=O)OC(C)(C)C)c4ccc(F)cc34)n2)c2cccnc21,23.6%
2,CCc1nnc(NC(=O)c2ccoc2COc2ccccc2)s1,44.5%
3,Cn1cc(-c2csc(-c3cn(CCCN4CCCCC4)c4ccc(Br)cc34)n2)c2cccnc21,-33.7% (active)
4,COc1cc(-c2cc3ncccc3c3nc(OCCN(C)C)c4cccnc4c23)cc(OC)c1OC,-7.91% (active)
5,C=C(C)[C@@H]1CC[C@]2(C)[C@H](CC[C@@H]3[C@H]4[C@H]5OC[C@@]4(CCC5(C)C)CC[C@]32C)[C@@]1(C)CCCN,97.4%
6,Cn1cc(-c2csc(-c3cn(CCCN4CCCCC4)c4ccc(F)cc34)n2)c2cccnc21,-27.7% (active)
7,COc1cccc(-c2nn(-c3ccccc3)cc2-c2ccnc(NCCNS(=O)(=O)c3cccc(F)c3)c2)c1,26.7%
8,Cc1ccc(-c2nc3ccc(Cl)cc3c(=O)n2N2C(=O)CSC2c2ccccc2Cl)cc1 (stereo not given),94%
9,C=C(C)[C@@H]1CC[C@]2(C)CC[C@]3(C)[C@H](CC[C@@H]4[C@@]5(C)CCCNC(C)(C)[C@@H]5CC[C@]43C)[C@@H]12,98.4%
10,Nc1c(C(=O)Nc2c(Cl)cccc2Cl)sc2nc3c(cc12)CCCC3,83.1%
11,CC1(C)C(=O)/C(=C\c2cccnc2)C[C@]2(C)[C@H]3CC[C@@H]4[C@@H](C(=O)/C=C/c5ccncc5)CC[C@@]4(C)[C@]3(C)CC[C@@H]12,-10.9% (active)
12,O=C1c2ccccc2NC(c2cn(-c3ccccc3)nc2-c2cccnc2)N1Cc1ccccc1 (stereo not given),94.2%
13,Cc1cc(C=O)c(C)c2c1[nH]c1ccccc12,112%
14,NC(=O)NCC1CCCCC1,109%
15,Cc1cc(N2CCOCC2)nc(N(CCCNc2ccnc3cc(Cl)ccc23)Cc2ccco2)n1,11.3%
16,NCCn1cc(-c2nc(-c3c[nH]c4ncccc34)cs2)c2cc(Br)ccc21,85.1%
17,Cn1cc(-c2csc(-c3cn(CCN)c4ccccc34)n2)c2cccnc21,23.7%
18,COc1cccc(NC(=O)c2sc3nc4c(cc3c2N)C(=O)CCC4)c1,3.83% (active)
19,COC(=O)[C@]12CC[C@@H](C)[C@H](C)[C@@H]1C1=CC[C@@H]3[C@@]4(C)C[C@@H](O)OC[C@](C)(C=O)C4C(=O)C[C@@]3(C)[C@]1(C)CC2 (stereo not given in full),-91.3% (active)
20,Cc1ccc2[nH]cc(-c3nc(-c4cn(C)c5ncccc45)cs3)c2c1,76.9%

# — PubChem BioAssay (NCI)
